In PubChem BioAssay (EPA / NIEHS):
Results filed as inconclusive are left out. Calls of active or inactive are those of the source. The calls were made as follows: active = hit-call score of the fitted dose curve at least 0.9, where 1 is the maximum; inconclusive = response in the unintended direction; inactive = score below 0.9.

Assay: TOX21_p53_BLA_p3_viability: Viability Assessment in the Tox21 HCT-116 p53 Agonism Beta-lactamase Assay, Phase 3 (AID 2283593);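 also: cells exposed to compound for 16 h before reading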
In short: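 HCT-116 cells (4000/well) rested 5 h at 37C, then got DMSO compounds by pin tool (217-fold dilution) for 16 h at 37C, 5% CO2. After the bla read, CellTiter-Glo was added and luminescence read at 30 min, room temperature.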

| Structure (SMILES) | outcome | AC50 |
| --- | --- | --- |
| NCCNCCN | inactive |  |
| CCCCCNCCCCC | inactive |  |
| CC(=O)Nc1ccc(C)cc1C | inactive |  |
| CCN(CC)c1ccc(C(=C2C=CC(=[N+](CC)CC)C=C2)c2ccc(S(=O)(=O)O)cc2S(=O)(=O)[O-])cc1 |  | 23.1 µM (active) |
| CC[Si](OC(C)=O)(OC(C)=O)OC(C)=O | inactive |  |
| CN(CCOc1ccc(CC2SC(=O)NC2=O)cc1)c1ccccn1 (stereo not given) | inactive |  |
| O=c1[nH]nnc2ccccc12 | inactive |  |
| C[Si](O[Si](C)(C)C)O[Si](C)(C)C | inactive |  |
| C#C[C@]1(O)CC[C@H]2[C@@H]3CCC4=Cc5oncc5C[C@]4(C)[C@H]3CC[C@@]21C | inactive |  |
| O=C(O)Cc1cccc2ccccc12 | inactive |  |
| CC(C)(C)C(=O)c1ccccc1 | inactive |  |
| CCC(C)CCCC(C)(C)O (stereo not given) | inactive |  |
| CCCCCCCCCC=O | inactive |  |
| Nc1cccc(S(=O)(=O)c2cccc(N)c2)c1 | inactive |  |
| Clc1nc(C(Cl)(Cl)Cl)c(Cl)c(Cl)c1Cl | inactive |  |
| C[C@H]1C[C@H]2[C@@H]3CCC4=CC(=O)C=C[C@]4(C)[C@@]3(F)[C@@H](O)C[C@]2(C)[C@@]1(O)C(=O)COP(=O)(O)O | inactive |  |
| O=C[C@@H](O)[C@H](O)[C@H](O)CO | inactive |  |
| CC(C)C(C)(C)C(C)(C)C(C)(C)S | inactive |  |

| Structure (SMILES) | outcome | AC50 |
| --- | --- | --- |
| CCCCCCCCCCN | inactive |  |
| O=C(O)c1cccc(C(F)(F)F)c1 | inactive |  |
| CCCCCCCCCCCCCCCC(=O)O | inactive |  |
| CC(=O)C(C)=O | inactive |  |
| COC(=O)OC | inactive |  |
| CC1(C)CCC(C)(C)c2cc(C(=O)Nc3ccc(C(=O)O)cc3)ccc21 |  | 46.1 µM (active) |
| CCCCCCCCCCCCCCCCCC(=O)OCC(CC)CCCC (stereo not given) | inactive |  |
| COc1cccc(OC)c1 | inactive |  |
| O=C(O)CCCCC1CCSS1 (stereo not given) | inactive |  |
| N#Cc1ccccc1 | inactive |  |
| CN(C)C(=N)N=C(N)N | inactive |  |
| CC(=O)OCCOC(C)=O | inactive |  |
| CC(C)c1cccc(O)c1 | inactive |  |
| CN(C)CCOCCN(C)C | inactive |  |
| COC(=O)Cc1cccc2ccccc12 | inactive |  |
| O=C(O)c1cccc([N+](=O)[O-])c1 | inactive |  |
| C=C(C)[C@@H]1CC[C@@H](C)C[C@@H]1O | inactive |  |
